Source: PubChem BioAssay (National Center for Advancing Translational Sciences (NCATS))
TRPV1 ag: activates the human vanilloid receptor TRPV1; Q8NER1; TRPV1-expressing cells, Fluo-8 calcium influx, agonist mode; actives 0.19% (n = 320,000); activation, % at 8.33 µM; in the data active = activation above about 80%; inconclusive = between about 30% and that limit
Target sequence (Q8NER1 whole entry, looked up): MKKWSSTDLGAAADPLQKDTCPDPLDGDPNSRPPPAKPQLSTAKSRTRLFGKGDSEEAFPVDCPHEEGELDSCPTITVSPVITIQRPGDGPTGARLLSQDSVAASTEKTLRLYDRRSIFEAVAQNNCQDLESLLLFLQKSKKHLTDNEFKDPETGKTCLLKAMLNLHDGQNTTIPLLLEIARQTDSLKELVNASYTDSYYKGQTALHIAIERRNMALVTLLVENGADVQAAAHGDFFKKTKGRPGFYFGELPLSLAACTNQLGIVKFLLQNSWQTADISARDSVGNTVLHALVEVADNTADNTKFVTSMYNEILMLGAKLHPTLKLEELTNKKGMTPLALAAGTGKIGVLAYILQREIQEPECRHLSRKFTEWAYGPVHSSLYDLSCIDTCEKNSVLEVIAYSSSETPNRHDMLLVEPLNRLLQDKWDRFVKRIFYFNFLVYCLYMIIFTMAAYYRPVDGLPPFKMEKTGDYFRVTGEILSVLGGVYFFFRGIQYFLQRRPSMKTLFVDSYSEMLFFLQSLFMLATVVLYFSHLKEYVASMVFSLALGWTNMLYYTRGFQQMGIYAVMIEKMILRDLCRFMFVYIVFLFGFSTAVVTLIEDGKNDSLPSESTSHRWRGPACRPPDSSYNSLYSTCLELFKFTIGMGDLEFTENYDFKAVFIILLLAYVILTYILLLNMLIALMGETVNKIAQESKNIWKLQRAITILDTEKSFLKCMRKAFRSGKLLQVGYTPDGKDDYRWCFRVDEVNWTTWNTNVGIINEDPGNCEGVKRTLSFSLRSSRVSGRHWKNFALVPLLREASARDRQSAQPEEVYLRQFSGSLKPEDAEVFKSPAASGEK
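Cells expressing TRPV1 were dye-loaded with Fluo-8 and read kinetically: 10 s baseline, 3 min after compound (agonist portion), then 2 min after EC20 capsaicin (allosteric enhancer portion). Calcium-bound dye fluorescence at 480/520 nm.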
RORg inh: ROR gamma (mouse) transcription inhibition | P51450 | Drosophila S2 Gal4-RORgamma UAS-luciferase reporter, 20 h | Potency, µM (top dose mostly 53.6 µM), hits mostly inhibitors | actives 5.4% (n = 310,000); also: nearly all actives have a fitted effect of over 60% in size
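Using a luciferase readout, inhibitors were identified by reduced reporter activity in Drosophila cells coexpressing a copper-inducible Gal4–ROR gamma fusion and UAS-driven Photinus luciferase, incubated 20 hr after 700 uM copper sulfate.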
TRPV1 PAM: enhances activation of the human vanilloid receptor TRPV1 | Q8NER1 | TRPV1-expressing cells, Fluo-8 calcium influx, capsaicin EC20 potentiation | potentiation, % at 8.33 µM | actives 0.02% (n = 320,000); in the data active = potentiation above about 80%; inconclusive = between about 30% and that limit
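Cells expressing TRPV1 were dye-loaded with Fluo-8 and read kinetically: 10 s baseline, 3 min after compound (agonist portion), then 2 min after EC20 capsaicin (allosteric enhancer portion). Calcium-bound dye fluorescence at 480/520 nm.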
Gal4-VP16 FLuc: inhibits Gal4-VP16 luciferase reporter, ROR gamma counter-screen | Drosophila S2 Gal4-VP16 UAS-luciferase, luminescence, 20 h | Potency, µM (doses to about 53.6 µM), most hits filed as inhibitors | actives 3.5% (n = 310,000) | AID 2546;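 also: Gal4-VP16 expression switched on by copper sulfate through the metallothionein promoter; nearly all actives have a fitted effect of over 50% in size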
uPA generation: cell surface uPA generation inhibition. cell surface uPA generation assay, qHTS. Potency, µM (series often up to 38.3 µM), hits mostly inhibitors. actives 0.31% (n = 330,000); active = well fitted inhibition curve with a large enough effect; inconclusive = small, poorly fitted or top-dose-only effect; inactive = no such curve, though single readings can be large or run the other way; tested in mouse RAW 264.7 cells; also: nearly all actives have a fitted effect of over 55% in size
Numbers stand for hits; - = inactive; ? = inconclusive; . = no result given; [ ] = dose if it differs, or a comment. Hits are enriched below; roughly 5.8% of the tested compounds scored in any of these assays. Unless noted, calls follow the shape of the dose curve; as a rule, active = well fitted curve in the direction sought with a large enough effect; inconclusive = small, poorly fitted or top-dose-only effect, or another doubt; inactive = no such curve, though single readings can be large; an effect the other way counts as inactive or inconclusive.

SMILES	TRPV1 ag	RORg inh	TRPV1 PAM	Gal4-VP16 FLuc	uPA generation
CN(C)c1ccc(/C=N/n2c(-c3ccccc3Br)n[nH]c2=S)cc1	-	3.5µM	-	-	-
Cc1ccc2nc(-c3ccc(NC(=O)COC(=O)c4cncc(Br)c4)cc3)sc2c1	-	1.26µM	-	10µM	-
CC1CC(C)CN(C(=O)CCCn2c(=S)[nH]c3ccccc3c2=O)C1 (configuration not stated)	?	7.9µM	-	13µM	-
O=c1cc(O)c2c(=O)n(-c3ccccc3)c3c(c2o1)CCCCCC3	-	-	-	-	-
Cc1ccc(NC(=O)c2cc(N3C(=O)C=CC3=O)ccc2N2CCOCC2)cc1Cl	-	5.6µM	-	3.2µM	-
CCN(CC)c1ccc(/C=N/NC(=O)c2cccc(S(=O)(=O)Nc3ccccc3OC)c2)cc1	-	6.3µM	?	8.9µM	?
C/C(=N\NC(=O)c1ccc2c(c1)OCO2)c1cccnc1	?	?	-	-	?
CCOc1cccc(/C=N/NC(=O)c2cc(C3CC3)[nH]n2)c1O	?	2.2µM	-	2.8µM	?
O=C(CCOc1cccc(Br)c1)Nc1ccc(F)c(S(=O)(=O)N2CCOCC2)c1	?	.	-	.	-
CCCCC1=NN(C(=O)c2ccco2)C(O)(C(F)(F)F)C1 (configuration not stated)	-	6.3µM	-	18µM	-
O=C(Nc1ccc([N+](=O)[O-])cc1)Nc1ccc(OC(F)F)c(Cl)c1	-	?	-	12.6µM	-
Cc1ccc(/C=N/NC(=O)C(C)Oc2ccccc2[N+](=O)[O-])s1 (configuration not stated)	-	?	-	?	-
Cc1cc(C)cc(NC(=S)Nc2cccc3cnccc23)c1	-	13µM	-	?	-
Cc1ccc(C(C[N+](=O)[O-])c2c(-c3ccccc3O)[nH][nH]c2=O)cc1 (configuration not stated)	-	5µM	-	11µM	-
CCn1cc(C(=O)N2CCCC2)c(=O)c2cc(S(=O)(=O)N3CCOCC3)ccc21	-	4.47µM	-	-	.
O=C(N/N=C/c1cn(-c2ccccc2)nc1-c1cccs1)c1ccccc1F	-	5.01µM	-	6.31µM	-
S=C(NCc1ccccn1)Nc1ccc(Cl)cc1Cl	-	8.9µM	-	13µM	-
COc1c(C)cccc1C(=O)NC(=S)Nc1ccccc1N1CCCC1	-	10µM	-	20µM	-
COc1ccccc1NC(=O)CSc1nnc(CCNC(=O)c2ccc(C)cc2)n1C	-	-	-	-	-
S=c1[nH]nc(COc2ccccc2)n1/N=C/c1ccc(Br)cc1	?	?	-	-	-
O=C(Nc1ncnc2sc3c(c12)CCCC3)c1ccncc1	-	?	-	11µM	-
N#C/C(=C(/O)c1ccc([N+](=O)[O-])cc1)c1nnc2n1CCCCC2	-	18µM	-	?	-
COc1ccc(/C=C2\SC(=S)N(CCCC(=O)Nc3cc(C)on3)C2=O)cc1OC	-	2µM	-	5µM	.
CCNC(=S)NNC(=O)c1nn(C)c(C)c1Cl	-	?	-	-	-
CC12CCC(C(=O)Nc3ccc(Br)cn3)(OC1=O)C2(C)C (configuration not stated)	-	-	-	-	-
SMILES	TRPV1 ag	RORg inh	TRPV1 PAM	Gal4-VP16 FLuc	uPA generation
COCCCNC(=S)NNC(=O)Cn1nc(C)c(Br)c1C	-	3.16µM	-	11.2µM	-
CC(=O)Nc1ccc(NC(=O)COC(=O)C2c3ccccc3Oc3ccccc32)cc1	-	-	-	-	-
O=C(Nc1nnc(-c2ccc3c(c2)OCCO3)o1)C1CCCCC1	-	-	-	?	-
CCOc1cccc(/C=N/NC(=O)c2cccnc2)c1O	-	0.2µM	-	0.32µM	10µM
S=C(NCc1ccco1)Nc1ccc(Br)cn1	-	3.2µM	-	3.5µM	-
CC(C)(C)c1ccccc1NC(=S)NC1CCCC1	-	4.47µM	-	3.55µM	-
CC(C)Cn1c(/C=C/c2ccco2)nc2ccccc21	-	11µM	-	?	-
CCSc1nnc(CNc2ccc(C)cc2)n1C	-	-	-	-	-
CC1CCCCC1NC(=S)NC(=O)c1ccccc1Cl (configuration not stated)	.	.	.	.	-
CCOC(=O)c1cnc(-n2nc(C)cc2C)nc1NC1CCCCC1	?	0.35µM	-	1.1µM	-
CN(CCOC(=O)c1ccc2c(c1)OCO2)C(C)(C)C	-	-	-	-	-
O=C(Nc1ccc2ncccc2c1)c1cccc(Br)c1	?	-	-	-	-
CCN(CC(=O)NC(=O)NCc1ccco1)Cc1ccccc1	-	.	-	.	-
COc1ccc(S(=O)(=O)N2CCOCC2)cc1NC(=O)c1cccs1	-	.	-	.	?
Cc1cc(C)cc(NC(=S)NCc2cccs2)c1	?	2.2µM	-	11µM	-
Cc1cc(C)nc(Nc2n[nH]c(-c3cccc4ccccc34)n2)n1	-	11µM	-	?	-
CO[C@@H]1COC(=O)[C@H](C)NC(=O)[C@@H](C)COC(=O)CCC[C@H]1C	.	-[10 µM]	.	-[10 µM]	.
CC(CCCC(C)(C)O)NCc1cn[nH]c1-c1ccc2c(c1)OCO2 (configuration not stated)	-	-	-	-	-
Cc1ccc(N/C=C2\CCCCC2=O)nc1	-	?	-	-	-
COc1ccc(-c2csc3nc(C)nc(N4CCCCC4)c23)cc1OC	-	10µM	-	-	-
CCCN(CC1CC1)C(=S)NC(=O)c1cc(Br)ccc1Cl	-	.	-	.	-
Cc1nc2sc3c(c2c(=O)[nH]1)CCCC3	-	-	-	-	-
O=C(N/N=C/c1ccccn1)c1cc(-c2ccc(Cl)cc2)nc2ccccc12	-	0.4µM	-	0.71µM	-
Cc1ccc(-c2csc(C3C(N)=NC(S)=C(C#N)C34CCCCC4)n2)cc1 (configuration not stated)	-	5µM	-	?	-
CCc1nc(N2CCCCC2)c2oc3ccccc3c2n1	?	16µM	-	-	.
COc1cc(NC(=S)NCc2cccs2)cc(OC)c1	?	5µM	-	11µM	-
O=C(Nc1ccccn1)Nc1cccs1	-	-	-	10µM	-
O=c1c(Cl)c(Cl)cnn1-c1ccccc1	-	10µM	-	11.2µM	3.55µM
CCN(CC)c1ccc(NC(=O)c2cc3ccccc3o2)c(C)c1	83	-	-	-	.
O=C(O)C1(P(=O)(c2ccccc2)c2ccccc2)CCCC1	-	-	-	-	-
